From the supplement of paper PMC10849652
About 8,800 targets were measured; listed, in parts, are those with a hit and a random draw of the rest. About 0.5% of all pairs of compound and target were hits.

Columns and labels:
Assay in all cases: log2 fold change, soluble protein after heating vs DMSO (PISA); higher = thermal stabilisation; K562 lysate, 10 uM; active = over 0.2 and 3.5 SD of the protein, either way, in both replicates (recomputed)
[1] = compound: C1=CC=C(C=C1)[C@H](COC2=CC3=C(C=C2)NC(=O)N3)NC(=O)C4=CC=CN(C4=O)CC5=CC(=C(C=C5)F)F
Summary of the method: (§1)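 Quantification was by TMTpro 16plex LC-MS/MS with equalised channel sums, applied to the supernatant after 21,000xg for 90 min. Samples were crude K562 extract at 1 mg/mL protein in PBS pH 7.4 with 1 mM MgCl2, treated with 10 μM compound for 30 min, heated for 3 min across 48°C-58°C, pooled and brought to 0.5% NP-40 at 4°C. Values are log-two fold changes in thermal stability relative to solvent controls, from duplicates.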

[2] = compound: CC1=C(SC2=C1C(=N[C@H](C3=NN=C(N32)C)CC(=O)N)C4=CC=C(C=C4)Cl)C
Summary of the method: as §1

[3] = compound: CC1=C2C(=CC=C1)N=C(N(C2=O)C3=CC=CC=C3C)CN4C=NC5=C(N=CN=C54)N
Summary of the method: as §1

[4] = compound: Cc1sc2c(c1C)C(c1ccc(Cl)cc1)=N[C@@H](CC(=O)OC(C)(C)C)c1nnc(C)n1-2
Summary of the method: as §1

[5] = compound: c1ccc([C@@H]2C[C@H]2NC2CCNCC2)cc1
Summary of the method: as §1

Measured: log2 fold change

CRABP2 (UniProt P29373)
inactive: [1] -0.057 | [2] -0.051 | [3] 0.055 | [4] -0.172 | [5] -0.001

CNIH4 (UniProt Q9P003)
inactive: [1] -0.355 | [2] -0.301 | [3] -0.017 | [4] 0.11

DNAJC3 (UniProt Q13217)
inactive: [1] 0.06 | [2] -0.073 | [3] -0.003 | [4] -0.01 | [5] 0.031

DNAH10 (UniProt Q8IVF4)
inactive: [1] 0.069 | [2] 0.014 | [3] 0.095 | [4] -0.081 | [5] -0.274

CIP2A (UniProt Q8TCG1)
inactive: [1] -0.03 | [2] -0.002 | [3] -0.008 | [4] -0.021 | [5] 0.018

DENND1B (UniProt Q6P3S1)
UniProt Q6P3S1, sequence (Q6P3S1 whole entry, looked up): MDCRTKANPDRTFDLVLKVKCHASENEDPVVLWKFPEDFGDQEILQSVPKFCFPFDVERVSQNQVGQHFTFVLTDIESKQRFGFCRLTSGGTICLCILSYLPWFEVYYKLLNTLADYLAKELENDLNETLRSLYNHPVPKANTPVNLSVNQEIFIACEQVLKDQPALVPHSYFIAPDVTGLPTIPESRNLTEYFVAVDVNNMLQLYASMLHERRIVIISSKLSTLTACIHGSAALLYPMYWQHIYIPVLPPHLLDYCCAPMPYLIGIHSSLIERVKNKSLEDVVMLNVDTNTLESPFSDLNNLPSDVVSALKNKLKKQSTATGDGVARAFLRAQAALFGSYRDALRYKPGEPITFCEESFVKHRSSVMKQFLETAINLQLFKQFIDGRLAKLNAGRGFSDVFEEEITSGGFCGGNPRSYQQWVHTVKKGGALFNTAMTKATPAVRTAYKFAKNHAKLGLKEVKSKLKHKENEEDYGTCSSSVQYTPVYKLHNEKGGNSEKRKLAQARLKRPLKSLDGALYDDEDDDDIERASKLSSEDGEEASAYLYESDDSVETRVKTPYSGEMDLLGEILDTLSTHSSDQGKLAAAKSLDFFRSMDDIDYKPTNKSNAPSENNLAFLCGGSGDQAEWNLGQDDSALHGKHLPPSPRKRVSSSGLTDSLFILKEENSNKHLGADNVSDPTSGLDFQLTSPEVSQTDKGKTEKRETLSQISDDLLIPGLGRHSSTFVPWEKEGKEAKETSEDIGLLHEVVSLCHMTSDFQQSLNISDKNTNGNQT
inactive: [1] 0.154 | [2] -0.205 | [3] -0.062 | [4] -0.182 | [5] 0.014

DCUN1D4 isoform 3 (UniProt Q92564)
inactive: [1] 0.084 | [2] 0.087 | [3] 0.055 | [4] -0.139 | [5] 0.055

CLUH, A0A494C0R8
inactive: [1] 0.014 | [2] 0.118 | [3] 0.133 | [4] -0.116 | [5] 0.132

DICER1 (UniProt Q9UPY3)
inactive: [1] 0.028 | [2] 0.006 | [3] 0.045 | [4] 0.029 | [5] -0.038

DNAH5 (UniProt Q8TE73)
inactive: [1] -0.019 | [2] 0.018 | [3] 0.007 | [4] -0.087 | [5] -0.216

DARS (UniProt P14868)
inactive: [1] -0.01 | [2] 0.001 | [3] 0.037 | [4] 0.043 | [5] 0.025

CPT1A (UniProt P50416)
inactive: [1] 0.042 | [2] 0.03 | [3] -0.004 | [4] 0.07 | [5] 0.011

CNDP2 (UniProt Q96KP4)
UniProt Q96KP4, sequence (Q96KP4 whole entry, looked up): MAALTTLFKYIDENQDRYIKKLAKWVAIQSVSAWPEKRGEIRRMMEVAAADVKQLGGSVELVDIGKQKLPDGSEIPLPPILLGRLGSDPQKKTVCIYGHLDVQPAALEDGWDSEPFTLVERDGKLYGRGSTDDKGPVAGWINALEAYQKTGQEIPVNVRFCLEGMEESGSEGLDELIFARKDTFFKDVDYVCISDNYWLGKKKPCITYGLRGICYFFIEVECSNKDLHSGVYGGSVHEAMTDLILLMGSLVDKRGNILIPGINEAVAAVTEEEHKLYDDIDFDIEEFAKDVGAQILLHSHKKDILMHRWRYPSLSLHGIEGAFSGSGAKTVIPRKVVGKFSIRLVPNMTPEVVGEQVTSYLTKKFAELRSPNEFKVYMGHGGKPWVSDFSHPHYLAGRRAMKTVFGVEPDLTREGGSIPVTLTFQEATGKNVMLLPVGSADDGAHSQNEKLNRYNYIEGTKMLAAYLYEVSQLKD
inactive: [1] 0.017 | [2] 0.017 | [3] -0.022 | [4] -0.006 | [5] -0.145

COG2 (UniProt Q14746)
UniProt Q14746, sequence (Q14746 whole entry, looked up): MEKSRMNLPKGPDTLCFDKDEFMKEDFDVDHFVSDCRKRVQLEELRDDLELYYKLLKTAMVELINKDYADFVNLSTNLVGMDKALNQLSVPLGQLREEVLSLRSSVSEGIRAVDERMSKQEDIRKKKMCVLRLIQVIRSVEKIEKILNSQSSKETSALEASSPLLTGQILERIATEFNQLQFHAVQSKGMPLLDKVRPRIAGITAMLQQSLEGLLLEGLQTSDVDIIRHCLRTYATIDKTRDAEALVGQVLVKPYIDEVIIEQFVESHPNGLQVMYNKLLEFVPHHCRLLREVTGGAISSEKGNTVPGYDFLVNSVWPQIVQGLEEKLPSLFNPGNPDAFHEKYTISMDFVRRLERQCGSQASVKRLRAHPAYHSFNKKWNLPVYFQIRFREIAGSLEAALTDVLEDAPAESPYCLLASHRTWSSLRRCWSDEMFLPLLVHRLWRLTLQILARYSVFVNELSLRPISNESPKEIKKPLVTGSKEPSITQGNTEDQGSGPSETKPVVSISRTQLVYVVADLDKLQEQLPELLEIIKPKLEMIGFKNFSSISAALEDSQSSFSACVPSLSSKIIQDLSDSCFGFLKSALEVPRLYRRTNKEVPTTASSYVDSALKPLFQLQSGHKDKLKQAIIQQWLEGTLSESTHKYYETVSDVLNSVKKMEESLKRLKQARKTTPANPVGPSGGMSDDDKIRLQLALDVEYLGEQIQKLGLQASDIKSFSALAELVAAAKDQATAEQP
inactive: [1] -0.038 | [2] -0.034 | [3] 0.054 | [4] 0.001 | [5] 0.009

DIAPH1 (UniProt O60610)
inactive: [1] -0.005 | [2] 0.013 | [3] 0.015 | [4] 0.007 | [5] 0.023

CXCL14 (UniProt O95715)
inactive: [1] 0.002 | [2] -0.088 | [3] 0.128

CSAD isoform 3 (UniProt Q9Y600)
inactive: [1] -0.081 | [2] 0.137

DPY19L3 (UniProt Q6ZPD9)
inactive: [1] 0.183 | [2] -0.131 | [3] -0.106

CSDE1 isoform 4 (UniProt O75534)
inactive: [1] -0.012 | [2] -0.009 | [3] -0.017 | [4] 0.046 | [5] 0.04

CHURC1 isoform 2 (UniProt Q8WUH1)
inactive: [1] 0.045 | [2] -0.05 | [3] -0.046 | [4] -0.014 | [5] -0.063

CWC22 (UniProt Q9HCG8)
inactive: [1] -0.033 | [2] 0.028 | [3] 0.034 | [4] 0.079 | [5] 0.237

DCP2 (UniProt Q8IU60)
inactive: [1] 0.006 | [2] -0.001 | [3] 0.041 | [4] 0.026 | [5] 0.048

DHRS1 (UniProt Q96LJ7)
inactive: [1] 0.15 | [2] -0.103 | [3] -0.015 | [4] 0.029 | [5] -0.107

COASY isoform 2 (UniProt Q13057)
UniProt Q13057, sequence (Q13057 whole entry, looked up): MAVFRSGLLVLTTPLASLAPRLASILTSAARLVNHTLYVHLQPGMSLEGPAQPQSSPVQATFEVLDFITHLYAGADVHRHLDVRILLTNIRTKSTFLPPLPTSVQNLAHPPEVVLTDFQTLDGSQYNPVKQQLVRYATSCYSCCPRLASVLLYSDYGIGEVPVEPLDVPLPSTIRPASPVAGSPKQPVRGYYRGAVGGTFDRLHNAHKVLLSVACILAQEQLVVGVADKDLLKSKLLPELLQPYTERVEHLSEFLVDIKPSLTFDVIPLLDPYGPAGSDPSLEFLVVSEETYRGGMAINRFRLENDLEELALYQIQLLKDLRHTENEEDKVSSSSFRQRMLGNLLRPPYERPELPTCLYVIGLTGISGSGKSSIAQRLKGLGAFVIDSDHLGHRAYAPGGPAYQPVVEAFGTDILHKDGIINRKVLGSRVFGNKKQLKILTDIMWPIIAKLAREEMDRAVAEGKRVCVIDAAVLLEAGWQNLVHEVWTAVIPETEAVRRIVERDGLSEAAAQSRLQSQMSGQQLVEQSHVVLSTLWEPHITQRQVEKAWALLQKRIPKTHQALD
inactive: [1] -0.049 | [2] -0.002 | [3] 0.03 | [4] 0.07 | [5] 0.01

CSNK1A1 (UniProt P48729)
inactive: [1] -0.027 | [2] 0.007 | [3] -0.033 | [4] 0.025 | [5] -0.044

CNP (UniProt P09543)
UniProt P09543, sequence (P09543 whole entry, looked up): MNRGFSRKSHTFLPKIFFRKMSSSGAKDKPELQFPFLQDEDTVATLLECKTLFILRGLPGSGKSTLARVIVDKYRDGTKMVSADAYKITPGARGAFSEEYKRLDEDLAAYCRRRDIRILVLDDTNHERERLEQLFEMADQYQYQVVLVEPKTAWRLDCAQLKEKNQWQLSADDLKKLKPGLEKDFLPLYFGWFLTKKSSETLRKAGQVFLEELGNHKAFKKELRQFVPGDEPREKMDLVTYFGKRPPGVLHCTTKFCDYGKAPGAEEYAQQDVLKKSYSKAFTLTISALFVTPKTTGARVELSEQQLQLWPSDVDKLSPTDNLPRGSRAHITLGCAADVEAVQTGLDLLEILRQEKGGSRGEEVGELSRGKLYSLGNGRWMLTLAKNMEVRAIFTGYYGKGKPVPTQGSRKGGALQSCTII
inactive: [1] -0.022 | [2] 0.001 | [3] 0.036 | [4] 0.016 | [5] 0.021

CKS1B (UniProt P61024)
inactive: [1] 0.017 | [2] -0.074 | [3] -0.058 | [4] 0.108 | [5] 0.194

CKM (UniProt P06732)
inactive: [1] 0.008 | [2] -0.027 | [3] -0.109 | [4] -0.169 | [5] 0

DERA (UniProt Q9Y315)
inactive: [1] 0.025 | [2] 0.012 | [3] -0.051 | [4] 0.061 | [5] 0.209

COQ8A (UniProt Q8NI60)
inactive: [1] 0.048 | [2] 0.065 | [3] 0.03 | [4] 0.007 | [5] 0

DOCK7 (UniProt Q96N67)
inactive: [1] 0.071 | [2] 0.095 | [3] -0.017 | [4] -0.011 | [5] 0.012

CIC (UniProt I3L1Q4)
inactive: [1] 0.006 | [2] 0.225

CYCS (UniProt P99999)
UniProt P99999, sequence (P99999 whole entry, looked up): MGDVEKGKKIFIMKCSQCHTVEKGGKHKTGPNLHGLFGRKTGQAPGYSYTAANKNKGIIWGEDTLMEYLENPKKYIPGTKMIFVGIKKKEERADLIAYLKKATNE
inactive: [1] -0.013 | [2] 0.016 | [3] 0.002 | [4] 0.002 | [5] -0.01

CTPS2 (UniProt Q9NRF8)
inactive: [1] -0.001 | [2] -0.009 | [3] -0.008 | [4] 0.004 | [5] 0

DPH5 isoform 5 (UniProt Q9H2P9)
inactive: [1] 0.047 | [2] -0.024 | [3] 0.021 | [4] -0.144 | [5] -0.118

CIC (UniProt I3L2J0)
inactive: [1] -0.03 | [2] -0.034 | [3] -0.109 | [4] 0.042 | [5] -0.02

DMAC2L (UniProt Q99766)
UniProt Q99766, sequence (Q99766 whole entry, looked up): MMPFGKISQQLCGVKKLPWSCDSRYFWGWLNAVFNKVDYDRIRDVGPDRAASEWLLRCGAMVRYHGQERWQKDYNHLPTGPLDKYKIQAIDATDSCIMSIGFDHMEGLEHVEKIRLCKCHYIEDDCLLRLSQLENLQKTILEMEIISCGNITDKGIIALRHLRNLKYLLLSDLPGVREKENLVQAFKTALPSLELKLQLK
inactive: [1] -0.031 | [2] -0.048 | [3] 0.057 | [4] -0.005 | [5] -0.061

DDX4 (UniProt Q9NQI0)
UniProt Q9NQI0, sequence (Q9NQI0 whole entry, looked up): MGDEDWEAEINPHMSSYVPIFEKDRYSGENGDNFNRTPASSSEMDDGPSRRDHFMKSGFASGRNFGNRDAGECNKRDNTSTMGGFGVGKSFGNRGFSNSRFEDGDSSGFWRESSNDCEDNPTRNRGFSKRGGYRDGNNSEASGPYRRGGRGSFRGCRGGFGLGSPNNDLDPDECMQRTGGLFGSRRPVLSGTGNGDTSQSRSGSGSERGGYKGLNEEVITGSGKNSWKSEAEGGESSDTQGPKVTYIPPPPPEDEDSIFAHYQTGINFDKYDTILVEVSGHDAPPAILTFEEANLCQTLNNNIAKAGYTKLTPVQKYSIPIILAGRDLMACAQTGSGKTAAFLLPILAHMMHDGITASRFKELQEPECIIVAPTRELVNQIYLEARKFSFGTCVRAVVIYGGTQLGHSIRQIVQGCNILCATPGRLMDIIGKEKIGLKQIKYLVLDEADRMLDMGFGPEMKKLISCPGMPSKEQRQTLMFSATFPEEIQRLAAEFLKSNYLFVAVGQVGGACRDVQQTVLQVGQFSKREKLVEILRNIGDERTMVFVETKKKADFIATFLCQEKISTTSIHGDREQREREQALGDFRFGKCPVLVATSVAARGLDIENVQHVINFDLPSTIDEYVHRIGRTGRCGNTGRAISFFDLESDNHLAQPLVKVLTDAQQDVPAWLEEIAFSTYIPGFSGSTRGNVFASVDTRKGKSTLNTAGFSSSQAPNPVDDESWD
inactive: [1] -0.047 | [2] 0.007 | [3] -0.004 | [4] 0.049 | [5] -0.265

DDB2 (UniProt Q92466)
UniProt Q92466, sequence (Q92466 whole entry, looked up): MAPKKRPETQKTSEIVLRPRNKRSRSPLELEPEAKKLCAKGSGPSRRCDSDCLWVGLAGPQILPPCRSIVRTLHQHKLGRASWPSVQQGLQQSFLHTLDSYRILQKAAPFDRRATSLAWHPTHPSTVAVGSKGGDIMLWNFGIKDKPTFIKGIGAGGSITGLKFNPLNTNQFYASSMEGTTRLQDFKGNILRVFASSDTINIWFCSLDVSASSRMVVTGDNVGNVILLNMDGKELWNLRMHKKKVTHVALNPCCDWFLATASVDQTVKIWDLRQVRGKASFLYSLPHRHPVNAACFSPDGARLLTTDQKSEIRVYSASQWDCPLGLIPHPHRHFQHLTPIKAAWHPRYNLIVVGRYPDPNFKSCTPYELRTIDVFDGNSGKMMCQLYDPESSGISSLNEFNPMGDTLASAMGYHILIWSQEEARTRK
inactive: [1] -0.025 | [2] -0.026 | [3] 0.034 | [4] -0.027 | [5] 0.006

CNOT4 isoform 6 (UniProt O95628)
inactive: [1] -0.042 | [2] -0.02 | [3] -0.028 | [4] 0.051 | [5] -0.004

DLD (UniProt P09622)
inactive: [1] 0.005 | [2] -0.017 | [3] 0.008 | [4] -0.022 | [5] -0.076

CLASP2 isoform 3 (UniProt O75122)
inactive: [1] 0.002 | [2] -0.028 | [3] 0.079 | [4] -0.003 | [5] -0.061

COG4 (UniProt Q9H9E3)
inactive: [1] 0.005 | [2] 0.034 | [3] 0.096 | [4] -0.036 | [5] 0.011

COQ9 (UniProt O75208)
inactive: [1] -0.102 | [2] -0.069 | [3] 0.026 | [4] 0.015 | [5] 0.08

COTL1 (UniProt Q14019)
UniProt Q14019, sequence (Q14019 whole entry, looked up): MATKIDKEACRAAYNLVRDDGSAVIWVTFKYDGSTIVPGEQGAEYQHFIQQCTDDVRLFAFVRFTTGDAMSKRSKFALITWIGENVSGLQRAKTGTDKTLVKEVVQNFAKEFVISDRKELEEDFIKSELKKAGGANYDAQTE
inactive: [1] -0.018 | [2] -0.019 | [3] 0.01 | [4] 0.031 | [5] 0.064

CHEK1 (UniProt O14757)
inactive: [1] 0.025 | [2] 0.021 | [3] 0.006 | [4] -0.04 | [5] 0

CMTM3 (UniProt Q96MX0)
UniProt Q96MX0, sequence (Q96MX0 whole entry, looked up): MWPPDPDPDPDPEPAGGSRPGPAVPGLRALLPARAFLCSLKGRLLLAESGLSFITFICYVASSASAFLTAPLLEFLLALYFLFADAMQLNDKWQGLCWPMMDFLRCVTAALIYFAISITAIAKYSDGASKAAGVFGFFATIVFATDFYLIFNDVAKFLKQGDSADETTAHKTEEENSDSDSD
inactive: [1] 0.058 | [2] -0.097 | [3] -0.018 | [4] 0.015 | [5] -0.024

DNAJC5 (UniProt Q9H3Z4)
inactive: [1] 0.032 | [2] -0.015 | [3] -0.034 | [4] 0.009 | [5] -0.308

CMSS1 (UniProt Q9BQ75)
inactive: [1] 0.035 | [2] -0.069 | [3] -0.017 | [4] -0.023 | [5] 0.106

DHFR (UniProt P00374)
UniProt P00374, sequence (P00374 whole entry, looked up): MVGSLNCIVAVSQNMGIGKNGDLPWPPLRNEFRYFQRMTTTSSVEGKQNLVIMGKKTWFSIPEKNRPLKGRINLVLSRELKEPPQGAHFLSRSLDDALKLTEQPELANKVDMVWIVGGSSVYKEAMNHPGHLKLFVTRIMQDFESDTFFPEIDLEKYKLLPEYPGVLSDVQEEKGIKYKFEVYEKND
inactive: [1] -0.024 | [2] 0.024 | [3] 0.016 | [4] 0.031 | [5] 0.021

CXorf38 (UniProt Q8TB03)
inactive: [1] 0.021 | [2] 0.007 | [3] -0.021 | [4] -0.004 | [5] 0.031

CSPP1 (UniProt Q1MSJ5)
inactive: [1] -0.082 | [2] 0.001 | [3] 0.051 | [4] -0.008 | [5] -0.028

CXXC1 isoform 2 (UniProt Q9P0U4)
inactive: [1] 0.006 | [2] 0.07 | [3] 0.032 | [4] -0.173 | [5] 0.029

COG5 isoform 2 (UniProt Q9UP83)
inactive: [1] 0.034 | [2] 0.045 | [3] -0.042 | [4] -0.003 | [5] 0.033
